Outcome and AC50 data for 7 molecules are collected here from PubChem BioAssay (EPA / NIEHS).

Read-out in test [1]: Human Leukocyte Antigen - DR isotype (HLADR), HLA-DRA (gene 3122)
Nature of the test: BSK_BE3C_HLADR: BioMAP Diversity Plus: BE3C Assay for Human Leukocyte Antigen - DR isotype (HLADR) Biomarker Activity (AID 2283032). The note with it: primary human bronchial epithelial cells; actives raise or lower the signal. The procedure, abridged:
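Cell-surface HLA-DR ELISA readout at 24 h after dosing in the BE3C primary human lung bronchial epithelial system; gain or loss of signal against DMSO, with parallel sulforhodamine B staining of total protein for overt cytotoxicity.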

Read-out in test [2]: Interferon-gamma inducible Protein 10 (IP10), CXCL10 (gene 3627)
The test is described as follows: BSK_BE3C_IP10: BioMAP Diversity Plus: BE3C Assay for Interferon-gamma inducible Protein 10 (IP10) Biomarker Activity (AID 2283034). As to conditions: primary human bronchial epithelial cells; actives raise or lower the signal. The method in brief:
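IP-10 quantified by ELISA in human primary bronchial epithelial cell cultures at 24 hours post-dosing. Gain or loss of signal fitted relative to DMSO; parallel SRB staining assessed overt cytotoxicity.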

Read-out in test [3]: Monokine induced gamma interferon (MIG), CXCL9 (gene 4283)
Nature of the test: BSK_BE3C_MIG: BioMAP Diversity Plus: BE3C Assay for Monokine induced gamma interferon (MIG) Biomarker Activity (AID 2283035). The note with it: primary human bronchial epithelial cells; actives raise or lower the signal. The procedure, abridged: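 ELISA quantified MIG after 24 h exposure of primary bronchial epithelial cultures, analysed in both directions relative to DMSO. Cytotoxicity tracked in parallel cultures by sulforhodamine B staining.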

Read-out in test [4]: Transforming growth factor beta 1 (TGFb1), TGFB1 (gene 7040)
The test is described as follows: BSK_BE3C_TGFb1: BioMAP Diversity Plus: BE3C Assay for Transforming growth factor beta 1 (TGFb1) Biomarker Activity (AID 2283036;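 on Outcome: TGF-b1 protein level measured by ELISA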). As to conditions: primary human bronchial epithelial cells; actives raise or lower the signal. The method in brief:
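ELISA readout of TGF-b1 from human lung bronchial epithelial primary cells, taken 24 h post-treatment. Gain or loss of signal fitted relative to DMSO baseline, with parallel SRB staining for overt cytotoxicity.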

Read-out in test [5]: urokinase plasminogen activator (uPA), PLAU (gene 5328)
The test is described as follows: BSK_BE3C_uPA: BioMAP Diversity Plus: BE3C Assay for urokinase plasminogen activator (uPA) Biomarker Activity (AID 2283038).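 On Outcome: uPA protein level quantified by ELISA in cell cultures; uPA read one day after compound addition.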 As to conditions: primary human bronchial epithelial cells; actives raise or lower the signal. The procedure, abridged:
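Using confluent primary human lung bronchial epithelial cultures, we dosed chemicals, waited 24 h, then ran a uPA ELISA, fitting bidirectionally against DMSO.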

Read-out in test [6]: Urokinase-type plasminogen activator receptor (uPAR), PLAUR (gene 5329)
Nature of the test: BSK_BE3C_uPAR: BioMAP Diversity Plus: BE3C Assay for Urokinase-type plasminogen activator receptor (uPAR) Biomarker Activity (AID 2283039).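 On Outcome: cells exposed to compound for one day before measurement.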 As to conditions: primary human bronchial epithelial cells; actives raise or lower the signal. The method in brief: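 uPAR levels were measured by ELISA after 24 h compound treatment of primary human bronchial epithelial cells, fitted in both directions relative to DMSO. Parallel SRB staining served as the cytotoxicity read-out.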

Read-out in test [7]: Interleukin-6 (IL6), IL6 (gene 3569)
Nature of the test: BSK_CASM3C_IL6: BioMAP Diversity Plus: CASM3C Assay for Interleukin-6 (IL6) Biomarker Activity for (AID 2283040). As to conditions: primary human coronary artery smooth muscle cells; actives raise or lower the signal.

Read-out in test [8]: Tissue plasminogen activator (tPA), PLAT (gene 5327)
The test is described as follows: BSK_BE3C_tPA: BioMAP Diversity Plus: BE3C Assay for Tissue plasminogen activator (tPA) Biomarker Activity (AID 2283041).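 On Outcome: tPA level quantified by ELISA one day after compound addition.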 As to conditions: primary human bronchial epithelial cells; actives raise or lower the signal. The method in brief: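 tPA measured by ELISA 24 h after dosing human primary bronchial epithelial cells (BE3C system). Changes in either direction were fitted against DMSO. Parallel cultures were stained with SRB to flag overt cytotoxicity.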

Read-out in test [9]: Interleukin-8 (IL8), CXCL8 (gene 3576)
The test is described as follows: BSK_CASM3C_IL8: BioMAP Diversity Plus: CASM3C Assay for Interleukin-8 (IL8) Biomarker Activity (AID 2283042).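 Further: IL-8 protein level quantified by ELISA.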 As to conditions: primary human coronary artery smooth muscle cells; actives raise or lower the signal.

Read-out in test [10]: Human Leukocyte Antigen - DR isotype (HLADR), HLA-DRA (gene 3122)
Nature of the test: BSK_CASM3C_HLADR: BioMAP Diversity Plus: CASM3C Assay for Human Leukocyte Antigen - DR isotype (HLADR) Biomarker Activity (AID 2283043).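 Further: cell-surface HLA-DR protein level quantified by ELISA.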 The note with it: primary human coronary artery smooth muscle cells; actives raise or lower the signal.

Read-out in test [11]: Macrophage colony-stimulating factor (MCSF), CSF1 (gene 1435)
Nature of the test: BSK_CASM3C_MCSF: BioMAP Diversity Plus: CASM3C Assay for Macrophage colony-stimulating factor (MCSF) Biomarker Activity (AID 2283044).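 Further: M-CSF protein amount quantified by ELISA after 24 h exposure.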 As to conditions: primary human coronary artery smooth muscle cells; actives raise or lower the signal.

Read-out in test [12]: Low-density lipoprotein receptor (LDLR), LDLR (gene 3949)
The test is described as follows: BSK_CASM3C_LDLR: BioMAP Diversity Plus: CASM3C Assay for Low-density lipoprotein receptor (LDLR) Biomarker Activity (AID 2283045).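 Further: LDLR protein level on the cell surface quantified by ELISA.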 As to conditions: primary human coronary artery smooth muscle cells; actives raise or lower the signal.

Read-out in test [13]: Monocyte Chemoattractant Protein-1 (MCP1), CCL2 (gene 6347)
The test is described as follows: BSK_CASM3C_MCP1: BioMAP Diversity Plus: CASM3C Assay for Monocyte Chemoattractant Protein-1 (MCP1) Biomarker Activity (AID 2283046).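 Further: MCP-1 level quantified by ELISA 24 h after dosing.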 As to conditions: primary human coronary artery smooth muscle cells; actives raise or lower the signal.

The nature of test [14]: BSK_CASM3C_Proliferation: Cell Proliferation Assessment in the BioMAP Diversity Plus: CASM3C Assay (AID 2283047).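 Further: sulforhodamine B total protein stain as relative cell number at 560 nm; sub-confluent cells exposed 48 h before staining; fitted both ways against DMSO so gain or loss of cell number.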 As to conditions: primary human coronary artery smooth muscle cells.
Read-out in test [15]: Monokine induced gamma interferon (MIG), CXCL9 (gene 4283)
Nature of the test: BSK_CASM3C_MIG: BioMAP Diversity Plus: CASM3C Assay for Monokine induced gamma interferon (MIG) Biomarker Activity (AID 2283048).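 Further: MIG protein level measured by ELISA.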 The note with it: primary human coronary artery smooth muscle cells; actives raise or lower the signal.

Read-out in test [16]: serum amyloid A (SAA), SAA1 (gene 6288)
The test is described as follows: BSK_CASM3C_SAA: BioMAP Diversity Plus: CASM3C Assay for serum amyloid A (SAA) Biomarker Activity (AID 2283049).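 Further: SAA protein level quantified by ELISA.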 As to conditions: primary human coronary artery smooth muscle cells; actives raise or lower the signal.

Test [17] is described as follows: BSK_CASM3C_SRB: Viability Assessment in the BioMAP Diversity Plus: CASM3C Assay (AID 2283050). The note with it: primary human coronary artery smooth muscle cells.
Read-out in test [18]: Thrombomodulin, THBD (gene 7056)
The test is described as follows: BSK_CASM3C_Thrombomodulin: BioMAP Diversity Plus: CASM3C Assay for Thrombomodulin Biomarker Activity (AID 2283051).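 Further: thrombomodulin protein level measured by ELISA 24 h after dosing.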 As to conditions: primary human coronary artery smooth muscle cells; actives raise or lower the signal.

Read-out in test [19]: Plasminogen activator inhibitor-1 (PAI1), SERPINE1 (gene 5054)
The test is described as follows: BSK_BE3C_PAI1: BioMAP Diversity Plus: BE3C Assay for Plasminogen activator inhibitor-1 (PAI1) Biomarker Activity (AID 2283037). As to conditions: primary human bronchial epithelial cells; actives raise or lower the signal. The procedure, abridged:
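PAI-1 was measured by ELISA in human primary bronchial epithelial cultures 24 h after chemical dosing, with cytotoxicity checked by SRB total-protein staining in parallel cultures. Activity was fitted in both directions relative to DMSO.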

Activity calls are given as the source filed them. How the source made its calls: active means hit-call score of the fitted dose curve at least 0.9, where 1 is the maximum; inactive means score below 0.9.

`C=CCc1ccc2c(c1)OCO2`: the outcome in test [1], in test [2], in test [3], in test [4], in [5] and in [6] was inactive. The outcome in test [7], in test [8], in test [9], in test [10], in test [11] and in test [12] was inactive. The result in [13], in test [14], in [15], in [16], in test [17] and in [18] was inactive.
Take `CCC(C)c1ccc(O)cc1` (configuration not stated): the outcome in test [1], in [2], in test [3], in test [4], in [19] and in test [5] was inactive. For the same molecule, the outcome in test [6], in [7], in [8], in test [9], in test [10] and in test [11] was inactive. Besides, the result in test [12], in [13], in test [14], in test [15], in [16] and in test [17] was inactive. Also, in test [18], the result was inactive.
As to `COc1cc(C=O)cc2c1[C@H](COC(N)=O)[C@]1(OC(C)=O)ON2C[C@H]2[C@@H]1N2C(C)=O`, the AC50 in test [1] was 1.74 µM (active); in test [2], 2.72 µM (active); in test [3] it was 9.98 µM (active); in [4], 4.63 µM (active); in test [5] it was 7.92 µM (active); in test [6], 6.18 µM (active). Further, the AC50 in test [7] is 6.63 µM (active); in test [8], 2.11 µM (active); in test [9], 3.6 µM (active); in test [10] it was 1.18 µM (active); in [11] it was 1.3 µM (active); in test [12], 3.91 µM (active). For the same molecule, the concentration at half-maximal activity (AC50) was 4.5 µM (active) in [13]; 0.485 µM (active) in [14]; 3.59 µM (active) in test [15]; 4.54 µM (active) in test [16]; 3.7 µM (active) in [17]; 0.224 µM (active) in test [18].
As to `Brc1ccc(Oc2ccccc2)cc1`, the result in [1], in [2], in [3], in [4], in [5] and in test [6] was inactive. For the same molecule, the result in [7], in test [8], in test [9], in [10], in test [11] and in test [12] was inactive. Further, the outcome in test [13], in test [14], in test [15], in test [16], in [17] and in test [18] was inactive.
In the case of `Cn1cc(-c2ccccc2)c(=O)c(-c2cccc(C(F)(F)F)c2)c1`, the outcome in test [1], in test [2], in test [3], in test [4], in test [5] and in test [6] was inactive. Further, the outcome in test [7], in test [8], in test [9], in test [10], in [11] and in test [12] was inactive. Besides, the outcome in test [13], in test [14], in test [15], in test [16], in test [17] and in [18] was inactive.
Take `CCCCOC(=O)c1ccccc1C(=O)OCc1ccccc1`: the result in [1], in [2], in test [3], in test [4], in [5] and in test [6] was inactive. Moreover, the result in [7], in test [8], in [9], in [10], in test [11] and in [12] was inactive. The result in test [13], in test [14], in test [15], in test [16] and in test [17] was inactive. Besides, in test [18], the AC50 is 20 µM (active).
For `C[N+](C)(C)CC1CO1` (configuration not stated), the outcome in test [1], in test [2], in [3], in [4], in test [5] and in [6] was inactive. Also, the result in test [7], in test [8], in test [9], in test [10], in test [11] and in [12] was inactive. Also, the outcome in [13], in test [14], in test [15], in [16], in test [17] and in test [18] was inactive.
